# Experimental data reported in PubChem BioAssay.
# Records with an inconclusive call do not appear. Activity calls are given as the source filed them. Rule as the data show it, unless noted: active = inhibition above about 30%; inactive = the rest.
# Columns and labels:
# [1] = reducers of endogenous Her2 protein level, primary screen, SKBR3 breast tumor cells, AlphaScreen, ATP viability (AID 461;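 active = Her2 level under about 52% in both replicate screens, with viability over 70% of control, limit read from the data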;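 as to Her2 level: lower value means less Her2 protein in the cells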;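 as to viability: percent of carrier control wells set as 100% viability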); conditions: 18-24 h, measured here: SKBR3 viability, ATP luminescence, at 10 µM
# [2] = target: Receptor tyrosine-protein kinase erbB-2 (Homo sapiens) (UniProt P04626); assay: as above; conditions: 18-24 h, at 10 µM, stronger effect = lower value
# Sequence of Receptor tyrosine-protein kinase erbB-2 (Homo sapiens) (P04626 whole entry, looked up): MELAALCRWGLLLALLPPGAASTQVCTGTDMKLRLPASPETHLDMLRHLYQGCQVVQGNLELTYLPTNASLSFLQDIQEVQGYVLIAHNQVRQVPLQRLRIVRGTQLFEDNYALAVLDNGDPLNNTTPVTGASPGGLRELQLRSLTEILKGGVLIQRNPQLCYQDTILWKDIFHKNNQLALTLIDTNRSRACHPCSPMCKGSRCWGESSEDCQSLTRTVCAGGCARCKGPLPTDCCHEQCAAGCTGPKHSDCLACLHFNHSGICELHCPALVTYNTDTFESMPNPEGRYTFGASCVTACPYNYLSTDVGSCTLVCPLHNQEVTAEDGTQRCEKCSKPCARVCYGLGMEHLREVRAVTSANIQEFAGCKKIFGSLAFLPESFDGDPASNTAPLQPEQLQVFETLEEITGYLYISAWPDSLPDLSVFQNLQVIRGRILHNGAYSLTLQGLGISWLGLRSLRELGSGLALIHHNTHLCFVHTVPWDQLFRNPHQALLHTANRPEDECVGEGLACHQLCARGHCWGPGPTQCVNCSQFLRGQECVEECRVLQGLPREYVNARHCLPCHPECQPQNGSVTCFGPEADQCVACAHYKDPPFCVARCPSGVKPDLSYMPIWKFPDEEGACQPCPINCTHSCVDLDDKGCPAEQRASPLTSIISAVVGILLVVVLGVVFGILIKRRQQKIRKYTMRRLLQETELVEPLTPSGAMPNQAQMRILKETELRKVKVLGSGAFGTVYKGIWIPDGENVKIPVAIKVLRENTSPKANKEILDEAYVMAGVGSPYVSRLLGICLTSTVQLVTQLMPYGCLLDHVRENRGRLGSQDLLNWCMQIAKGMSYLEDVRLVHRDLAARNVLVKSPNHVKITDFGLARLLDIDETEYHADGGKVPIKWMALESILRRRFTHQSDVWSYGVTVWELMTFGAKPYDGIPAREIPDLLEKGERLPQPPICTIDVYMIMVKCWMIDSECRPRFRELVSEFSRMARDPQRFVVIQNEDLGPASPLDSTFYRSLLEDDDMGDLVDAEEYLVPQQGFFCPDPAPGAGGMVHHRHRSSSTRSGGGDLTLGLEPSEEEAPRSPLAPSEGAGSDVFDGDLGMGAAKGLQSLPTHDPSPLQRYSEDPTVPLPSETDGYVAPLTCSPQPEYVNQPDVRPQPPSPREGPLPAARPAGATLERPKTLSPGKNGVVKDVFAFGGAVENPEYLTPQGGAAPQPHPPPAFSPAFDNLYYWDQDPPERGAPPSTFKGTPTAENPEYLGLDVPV
# [3] = SK-BR-3 cell growth inhibitors, pilot screen, 24 h, human (AID 572;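 active = viability at or below 10% of carrier control in both of two separate runs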;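 also: compound exposure lasted between 18 and 24 h rather than exactly 24 h; 100% = carrier-treated control wells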); conditions: SK-BR-3 viability, CellTiter-Glo luminescence, at 10 µM, stronger effect = lower value
# [4] = HUVEC growth inhibition – cell-based, human, primary screen (AID 575;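 active = viability at or below 30% in both replicate assays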;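 also: 100% = median of untreated cell wells with 0.1% DMSO on each plate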); conditions: HUVEC proliferation, CellTiter-Glo luminescence, 72 h; at 10 µM; stronger effect = lower value
# [5] = growth inhibitors of H69AR lung tumor, primary screen, human, duplicate replicates (AID 580;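 active = viability at or under a set limit in both replicates, limit being median viability minus 3 SD, cut at about 48% in these data, passing the limit was not always enough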;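 also: 100% = mean luminescence of untreated wells and 0% = no signal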); conditions: H69AR lung tumor cells viability, ATP luminescence, 72 h; at 10 µM; stronger effect = lower value
# [6] = reversal of MRP1-mediated doxorubicin resistance, pilot screen, H69AR cells, doxorubicin co-treatment (AID 601;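 active = viability loss from added drug above about 55%, and viability with drug at most 40%, in both replicates, limit read from the data, passing the limit was not always enough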); conditions: CellTiter-Glo, 72 h, at 10 µM; for differential viability (reversal): stronger effect = higher value
# [7] = 384-well plate pilot, post-Golgi transport modulator project, inhibition of yeast transport mutant growth (AID 636; in the data active = inhibition above about 31%); conditions: absorbance 615 nm, about 18 h, stronger effect = higher value
# [8] = growth suppression of yeast trafficking mutant, preliminary HTS, modulators of trafficking downstream of Golgi apparatus project, 1536-format plate, OD 615 nm (AID 637); conditions: yeast transport mutant growth, absorbance 615 nm, 18 h; stronger effect = higher value
# [9] = OD615 S. cerevisiae growth inhibition, permissive medium, pilot counter-assay, permissive growth control for S. cerevisiae lifespan shortening project (AID 705;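 active = growth inhibition above 25% in both replicates, a cutoff set 3 SD above the mean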); conditions: OD615, 24 h, at 10 µM, stronger effect = higher value
# [10] = Restrictive medium S. cerevisiae growth inhibition, OD615, pilot screen of yeast lifespan reduction project, restrictive growth control (AID 706;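 active = growth inhibition above a set limit, 3 SD over mean compound inhibition, in both replicates, cut at about 43% in these data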;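 also: modified DeaD lifespan yeast strain shifted to restrictive glucose medium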); conditions: OD615, 48 h, at 10 µM, stronger effect = higher value
# [11] = viability gain of MRP-1-high H69AR cells under doxorubicin, pilot screen, MRP-1 activator project, CellTiter-Glo, duplicate (AID 807;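 active = viability increase at or above a cutoff of the median across tested compounds plus 3 SD, cut at about 8.5% in these data, passing the limit was not always enough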;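 also: compound pretreatment 18-22 h then 72 h combined with doxorubicin; 0% = doxorubicin alone and 100% = vehicle without doxorubicin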); conditions: H69AR viability with doxorubicin, CellTiter-Glo luminescence; at 10 µM; stronger effect = higher value
# [12] = growth suppression of beta-catenin knockout HCT116, pilot screen, human colon tumor cells (AID 823;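 active = cell viability at or below a set limit in both duplicate runs, the limit being the all-compound median minus 4 SD, cut at about 23% in these data, passing the limit was not always enough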;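 also: 0% = wells killed by 20 µM Hyamine and 100% = untreated DMSO cell wells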); conditions: CellTiter-Glo, 60 h, at 10 µM, stronger effect = lower value
# [13] = growth suppression of PTEN-deleted HCT116, pilot screen, cell-based, HCT116 clonal line, CellTiter-Glo (AID 824;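 active = viability at or below 27.92% in each of two runs, the all-compound median minus 4 SD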;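 also: 0% = 20 µM Hyamine control and 100% = vehicle cell control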); conditions: 60 h, at 10 µM, stronger effect = lower value
# [14] = inhibitors of the yeast RAM network, pilot screen, dse1pr::URA3 reporter, 5-FOA selection (AID 869;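 active = inhibition over a set limit, the all-compound mean plus 3 SD, in both replicate runs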;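 also: 0% = DMSO wells with no growth and 100% = 10 µM 1-NA-PP1 with full growth; RAM network block rescues cells from 5-FOA so hits raise OD615 growth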); conditions: S. cerevisiae dse1pr::URA3 5-FOA growth, OD615, 2 d; at 10 µM; stronger effect = higher value; strain carries analog-sensitive mutant Cbk1 kinase
# [15] = RAM signaling pathway blockade in yeast – S. cerevisiae, Pdr1DBD-CYC8 efflux-inhibited sensitized strain, primary screen (AID 1298;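 active = RAM network inhibition above 8.4% in each of two replicates, 3 SD over the compound average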;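 also: 0% = DMSO untreated cells without growth and 100% = 10 µM 1-NA-PP1 full growth; higher means more yeast growth rescued from 5-FOA killing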); conditions: S. cerevisiae cbk1-as DSE1-URA3 strain, 5-FOA growth OD615, 2 d; at 50 µM; stronger effect = higher value
# [16] = H69AR cells + 2 uM doxorubicin, measured here: viability with 2 uM doxorubicin, stronger effect = lower value
# [17] = H69AR cells, compound alone cytotoxicity
SMILES,viability [1],Her2 level [2],viability [3],viability [4],viability [5],differential viability (reversal) ([6]; H69AR cells + 2 uM doxorubicin),"viability [6, 16]","viability [6, 17]",inhibition [7],inhibition [8],growth inhibition [9],growth inhibition [10],viability increase [11],viability [12],viability [13],inhibition [14],RAM network inhibition [15]
CN1CCN(C2=C(Cl)C(=O)N(c3cccc(Cl)c3)C2=O)CC1,80.5%,96.5% (inactive),80.5% (inactive),87.7% (inactive),85% (inactive),4.44% (inactive),80.5%,85%,0.26% (inactive),5.67% (inactive),-16.8% (inactive),-5.5% (inactive),-1.68% (inactive),96.3% (inactive),104% (inactive),0.75% (inactive),2.62% (inactive)
COC(=O)C1=C(C)NC(C)=C(C(=O)OC)C1C1CC=CCC1 (stereo not given),85%,90.5% (inactive),85% (inactive),75.4% (inactive),100% (inactive),23.3% (inactive),77.1%,100%,-0.91% (inactive),6.89% (inactive),-3.42% (inactive),-21.7% (inactive),-4.18% (inactive),90.4% (inactive),87.1% (inactive),2.73% (inactive),8.09% (inactive)
Fc1cccc(Nc2ncnc3c2cnn3-c2ccccc2)c1,83.5%,70.5% (inactive),83.5% (inactive),54.9% (inactive),37.9% (active),-31.6% (inactive),69.5%,37.9%,2.4% (inactive),-1.67% (inactive),-5.18% (inactive),-6.66% (inactive),-5.13% (inactive),71.5% (inactive),70.2% (inactive),0.315% (inactive),0.26% (inactive)
Cc1ccc(CCP(=O)(O)CN2CCOCC2)cn1,85%,87.5% (inactive),85% (inactive),101% (inactive),104% (inactive),12.3% (inactive),91.4%,104%,-7.57% (inactive),3.61% (inactive),-11.9% (inactive),-9.14% (inactive),0.51% (inactive),89.2% (inactive),92.3% (inactive),0.17% (inactive),-0.42% (inactive)
COc1ccccc1OCC(=O)N1CCN(c2ccccc2OC)CC1,93.5%,124% (inactive),93.5% (inactive),111% (inactive),104% (inactive),13.2% (inactive),91.2%,104%,3.78% (inactive),-2.7% (inactive),-3.77% (inactive),-2.73% (inactive),-2.73% (inactive),96.9% (inactive),95% (inactive),0.87% (inactive),-1.28% (inactive)
